POLB inh – qHTS Assay for Inhibitors of DNA Polymerase Beta; P06746; Pol beta primer extension/strand displacement, fluorescence kinetic; Potency, µM (series often up to 114 µM), for inactives: at the top dose activity change, negative = inhibition, actives largely listed as inhibitors; 340,000 compounds, 1.3% hits; AID 485314, 2010; also: potency is read from the fitted curve at half-maximal effect; % is scaled to controls: 0 for no effect and ±100 for the full control effect
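Homogeneous kinetic assay of primer extension and strand displacement by 10 nM Pol beta, preincubated 15 min at room temperature with compound before 50 nM substrate (final) was added. Read at 0 and 10 min; four-parameter Hill fit.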
PI4K2A block – qHTS for small molecular inhibitors of PI4K2A. purified PI4K2A, ADP-Glo luminescence, 1 h; hits give low values. activity change, negative = inhibition, % at 76.9 µM. 420,000 compounds, 0.13% hits. AID 1346378, 2018; in the data active = activity change below about -50%; inconclusive = mostly about -30% to -49%;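 also: -100% = wells without enzyme as full effect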
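ADP-Glo luminescence measured ADP generated by PI4K2A enzyme (4 ug/mL before mixing) with 1.2 mM PI substrate (pre-mix) and 300 microM ATP (pre-mix). Tris pH7.5 buffer with MgCl2, Triton X-100; 1 h reaction at ambient temperature.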
Pol kappa inh-1 – qHTS for Inhibitors of Polymerase Kappa | DNA polymerase kappa (Homo sapiens), Q9UBT6 | purified Pol kappa, fluorescent DNA synthesis assay, 10 min | Potency, µM (highest dose often 107 µM), for inactives: top-dose activity, negative = inhibition, hits mostly inhibitors | 400,000 compounds, 0.53% hits | AID 588579, 2011; also: potency is read from the fitted curve at half-maximal effect; % is scaled to controls: 0 for no effect and ±100 for the full control effect
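Inhibition of 10 nM Pol kappa is measured by a fluorescent read-out at 0 and 10 min following addition of 50 nM substrate (final), with a 15-min room-temperature compound preincubation.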
PI5P4Ka inh – qHTS for Inhibitors of phosphatidylinositol 5-phosphate 4-kinase (PI5P4K) | Phosphatidylinositol 5-phosphate 4-kinase type-2 alpha (Homo sapiens), P48426 | PI5P4Kalpha enzyme, ADP-Glo luminescence, 60 min; hits give low values | AID 652105, 2013 | max response, % | 330,000 compounds, 1.2% hits; active = max response of -50% or lower; inconclusive = between -30% and -50%; inactive = -30% or higher; also: value at the top dose of about 77 µM; % is scaled to controls: 0 for no effect and ±100 for the full control effect
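qHTS, 1536-well: enzyme/substrate mix, compound by pin tool, 5 microM ATP final; RT 60 min; ADP-Glo reagents 1 (45 min) then 2 (30 min); luminescence.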
Pol iota inh – qHTS for Inhibitors of Polymerase Iota | 390,000 compounds, 1% hits | DNA polymerase iota (Homo sapiens), Q9UNA4 | Pol iota fluorescent replication assay, 10 min | Potency, µM (series often up to 115 µM), for the others: at the top dose activity, negative = inhibition, hits mostly inhibitors; also: potency is read from the fitted curve at half-maximal effect
Target sequence (Q9UNA4 whole entry, looked up): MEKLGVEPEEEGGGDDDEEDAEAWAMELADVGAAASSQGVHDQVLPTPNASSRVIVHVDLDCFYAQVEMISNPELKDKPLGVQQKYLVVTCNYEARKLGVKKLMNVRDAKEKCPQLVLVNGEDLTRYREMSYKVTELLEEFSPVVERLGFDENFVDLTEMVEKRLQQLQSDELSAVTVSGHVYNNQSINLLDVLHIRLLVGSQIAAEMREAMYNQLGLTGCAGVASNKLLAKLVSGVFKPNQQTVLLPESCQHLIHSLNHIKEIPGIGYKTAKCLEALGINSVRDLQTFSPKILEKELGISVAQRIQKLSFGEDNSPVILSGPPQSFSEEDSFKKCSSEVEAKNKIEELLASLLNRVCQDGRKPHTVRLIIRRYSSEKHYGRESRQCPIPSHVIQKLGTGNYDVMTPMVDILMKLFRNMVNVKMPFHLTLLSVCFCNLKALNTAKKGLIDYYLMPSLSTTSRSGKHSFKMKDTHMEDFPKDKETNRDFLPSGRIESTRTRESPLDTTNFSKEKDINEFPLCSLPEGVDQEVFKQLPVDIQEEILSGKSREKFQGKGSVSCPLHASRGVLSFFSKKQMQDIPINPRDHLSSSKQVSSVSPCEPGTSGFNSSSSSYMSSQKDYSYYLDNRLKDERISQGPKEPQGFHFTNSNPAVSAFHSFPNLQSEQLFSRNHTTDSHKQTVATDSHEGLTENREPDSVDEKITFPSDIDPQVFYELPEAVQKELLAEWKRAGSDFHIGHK
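Fluorescent replication assay read twice, at 0 min and 10 min after adding 50 nM (final) substrate. Enzyme (10 nM) and compounds were first incubated 15 min at room temperature; enzyme-free buffer wells were negative controls.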
Pol eta inh-1 – qHTS for Inhibitors of Polymerase Eta; recombinant Pol eta, fluorescent DNA replication assay; Potency, µM (titrated, usually from 114 µM), for inactives: at the highest dose activity change, negative = inhibition, actives largely listed as inhibitors; 390,000 compounds, 1.2% hits; also: potency is read from the fitted curve at half-maximal effect; % is scaled to controls: 0 for no effect and ±100 for the full control effect
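Pol eta (10 nM) was preincubated with compounds for 15 min at room temperature, after which fluorescent replication substrate (50 nM final) was added to start the reaction. Fluorescence was read kinetically at 0 and 10 min.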
GALK inh confirm – Confirmation Assay for Inhibitors of Human Galactokinase (GALK); shares compounds with Pol eta inh-1; purified GALK, Kinase-Glo ATP depletion luminescence; Potency, µM (series often up to 115 µM), inactives show at the top dose activity, negative = inhibition, actives largely listed as inhibitors; 150 compounds, 70% hits
Redox cycling – Confirmatory Assay for Inhibitors of Human Galactokinase (GALK): Phenol-HRP redox assay counterscreen; AID 2035, 2009; Potency, µM (series often up to 115 µM), inactives show at the top dose activity change, negative = H2O2 signal, hits mostly inhibitors; 150 compounds, 40% hits; Phenol red-HRP H2O2 redox cycling, absorbance 600 nm; shares compounds with Pol eta inh-1
HEK293 tox – Secondary Assay for Inhibitors of Human Galactokinase (GALK): HEK-293 Cell Viability Assay; shares compounds with Pol eta inh-1; HEK-293 viability, ATP luminescence (CellTiter-Glo), 24/48 h; Potency, µM (top dose mostly 46.1 µM), without a hit: at the highest dose activity change, negative = cytotoxicity, hits mostly inhibitors; 170 compounds, 10% hits; also: potency is read from the fitted curve at half-maximal effect; % is scaled to controls: 0 for no effect and ±100 for the full control effect
Pol kappa inh-2 – qHTS for Inhibitors of Polymerase Kappa: Confirmatory Assay for Cherry-picked Compounds | shares compounds with Pol eta inh-1 | purified Pol-kappa, fluorescent strand-displacement substrate | Potency, µM, actives largely listed as inhibitors | 920 compounds, 76% hits; also: potency is read from the fitted curve at half-maximal effect
Pol eta inh-2 – qHTS for Inhibitors of Polymerase Eta: Confirmatory Assay for Cherry-picked Compounds; shares compounds with Pol eta inh-1; Pol eta primer extension, TAMRA/BHQ fluorescence, 10 min; Potency, µM, hits mostly inhibitors; 2,600 compounds, 64% hits; also: potency is read from the fitted curve at half-maximal effect
An asterisk follows results filed as active; ? = inconclusive; nt = not tested or not shown; [ ] = dose if it differs, or a comment. Rows were chosen to be rich in hits. Some 2.8% of all compounds tested hit in one or more screens of this group. Unless noted, calls follow the shape of the dose curve; as a rule, active = well fitted curve in the direction sought with a large enough effect; inconclusive = small, poorly fitted or top-dose-only effect, or another doubt; inactive = no such curve, though single readings can be large; an effect the other way counts as inactive or inconclusive.

SMILES	POLB inh	PI4K2A block	Pol kappa inh-1	PI5P4Ka inh	Pol iota inh	Pol eta inh-1	Pol eta inh-2	others
O=C1C=CC(=O)N1c1cccc2cccnc12	nt	-21.1	89.1µM*	-62.3*	?	28.2µM*	75.7*	Pol kappa inh-2=?
O=C(O)CCCN1C(=O)/C(=C\c2ccco2)SC1=S	20µM*	-25.6	11.2µM*	-26.9	7.08µM*	20µM*	47.8*	Pol kappa inh-2=42.3*
COc1cccc(CNCCSc2nnnn2C)c1OCc1ccc(Cl)cc1	7.5%	-8.0	-3.6%	nt	0.7%	-15.3%	nt
O=C1CCCN1C(=O)CSc1ncnc2sccc12	nt	7.9	-44.0%	-24.6	44.7µM*	20µM*	75.7*	Pol kappa inh-2=?
COc1ccc(C)cc1NC(=O)C(Cc1ccccc1)NS(=O)(=O)c1cccs1 (stereo not drawn)	9.0%	-3.0	-9.7%[60.1 µM]	nt	8.5%	0.3%	nt
O=C(/C=C/c1ccco1)Nc1ccccc1C(=O)Nc1cccc(C(=O)O)c1	-49.7%	2.7	?	-7.7	20µM*	17.8µM*	30.1*	Pol kappa inh-2=23.8*
C#CCN1C(=O)S/C(=C\c2ccc(-c3ccc(Cl)c(C(=O)O)c3)o2)C1=O	?	1.1	35.5µM*	?	?	14.1µM*	?
CCN1C(=O)C(Cc2nc3ccccc3c(=O)n2-c2ccccc2)c2cc(Br)ccc21 (stereo not drawn)	12.2%	-0.6	-8.2%	nt	1.2%	nt	nt
O=C(NCC(c1ccc2c(c1)OCO2)N1CCN(c2ccccc2)CC1)C(=O)Nc1ccccc1 (stereo not drawn)	12.2%	-2.5	3.1%[60.1 µM]	nt	13.3%	-13.2%	nt
CCOc1ccc(Cl)cc1C(c1c(C)[nH][nH]c1=O)c1c(C)[nH][nH]c1=O	7.2%	-6.3	-2.5%	1.2	?	-18.1%	nt
CCOc1ccc(CCNC(=O)c2cc3cc4ccc(OC)cc4nc3s2)cc1OCC	0.6%	-1.3	13.8%	nt	23.7%	-15.1%	nt
O=C(/C=C/c1ccco1)Nc1sc2c(c1C(=O)O)CCC2	-82.9%	-4.6	?	nt	?	79.4µM*	?
COc1cccc(/C=N/Nc2ccnc(=O)[nH]2)c1O	13.6%	?	-1.0%	-19.7	27.1%	-2.4%	nt
CC(=O)Nc1ccc(NC(=O)COC(=O)c2ccc(S(=O)(=O)NCc3ccco3)cc2)cc1	nt	2.3	-11.9%	-2.0	-17.2%	-6.9%	nt
Nc1nnc(CC(=O)N/N=C/c2cc([N+](=O)[O-])cc(Br)c2O)s1	?	-5.0	50.1µM*	?	?	?	?	Pol kappa inh-2=47.4*
Cc1ccc(-c2csc(NC(=O)/C=C/c3ccco3)c2C(=O)O)cc1	28.2µM*	-1.3	50.1µM*	-71.5*	?	28.2µM*	?
O=C(O)CCC(=O)Nc1ccc2c(c1)Cc1cc(NC(=O)CCC(=O)O)ccc1-2	44.7µM*	-1.6	0.8%	-16.4	-10.2%	25.1µM*	?
Cc1ccc(C(=O)N/C(=C/c2ccco2)C(=O)Nc2cccc(C(=O)O)c2)cc1	1.5%	-7.8	?	-52.5*	?	22.4µM*	?
Cc1[nH][nH]c(=O)c1C(c1ccc(N(C)C)c(Br)c1)c1c(C)[nH][nH]c1=O	39.9%	-6.7	-5.2%	-0.9	35.6%	-11.2%	nt
N#Cc1c(NC(=O)/C=C/c2ccco2)sc2c1CCCC2	?	-6.0	-25.7%	-62.9*	50.1µM*	?	84.9*
CCCCNC1=CC(=O)C(=O)c2ccccc21	20.8%	-19.5	-10.7%	-1.0	?	?	nt
CCCCNC(=O)c1onc(CSc2ccc(F)cc2)c1C(=O)O	36.1%	-2.9	12.4%	?	20.2%	-2.3%	nt
Cc1ccc(-c2noc(-c3ccc(N4CCCCC4C)c([N+](=O)[O-])c3)n2)cc1 (stereo not drawn)	1.7%	-4.3	-6.9%	nt	-29.0%	0.9%	nt
Cn1nc(-c2ccc(OCC(=O)Nc3ccc(Cl)cc3)cc2)c2ccccc2c1=O	7.94µM*	-1.1	-18.5%	nt	-6.2%	-10.7%	nt	Pol kappa inh-2=42.3*
CC1(C(=O)NS(=O)(=O)c2cccc(Cl)c2)CCN1C(=O)Cc1cc(F)ccc1F (stereo not drawn)	nt	4.0	nt	-0.4	nt	nt	nt
Cc1ccc(S(=O)(=O)C[C@@H]2OC[C@H](CO)N2S(=O)(=O)c2ccc(C)cc2)cc1	nt	-0.8	nt	-2.6	nt	nt	nt
Cc1ccc(-c2nn(-c3ccccc3)cc2/C=C2\SC(=S)N(CC(=O)O)C2=O)cc1	5.0%	7.6	-0.6%	-6.7	?	?	nt	GALK inh confirm=42.1µM*;Redox cycling=6.1%;HEK293 tox=-0.6%
Oc1ccc(N=Nc2ccccc2-c2nn[nH]n2)c(O)c1	31.6µM*	-8.5	16.1%	-63.1*	11.4%	22.4µM*	53.6*

High-throughput results (PubChem)
